According to PubChem BioAssay (Tox21):
Where “and” joins values, the source holds several entries; their conditions need not be identical. Equal entries are not always repeated. Records with an inconclusive call do not appear. A call without a number means that no potency is given here. Some structures have more than one record in an assay (separate samples or runs), and their calls can disagree. Calls of active or inactive are those of the source. The call rests on the fitted dose curve; in most records, active means well fitted curve in the direction sought with a large enough effect in the repeat runs; inconclusive means weak or mixed curves; inactive means no such curve, though single readings can be large; an effect the other way counts as inactive or inconclusive.

Tests used:
[1] = target: Cytochrome P450 2C9 (Homo sapiens) (UniProt P11712); test: Cytochrome P450 Family 2 Subfamily C Member 9 (CYP2C9) small molecule antagonists: luciferase reporter qHTS assay (AID 1671198)
Chain of Cytochrome P450 2C9 (Homo sapiens) (P11712 whole entry, looked up): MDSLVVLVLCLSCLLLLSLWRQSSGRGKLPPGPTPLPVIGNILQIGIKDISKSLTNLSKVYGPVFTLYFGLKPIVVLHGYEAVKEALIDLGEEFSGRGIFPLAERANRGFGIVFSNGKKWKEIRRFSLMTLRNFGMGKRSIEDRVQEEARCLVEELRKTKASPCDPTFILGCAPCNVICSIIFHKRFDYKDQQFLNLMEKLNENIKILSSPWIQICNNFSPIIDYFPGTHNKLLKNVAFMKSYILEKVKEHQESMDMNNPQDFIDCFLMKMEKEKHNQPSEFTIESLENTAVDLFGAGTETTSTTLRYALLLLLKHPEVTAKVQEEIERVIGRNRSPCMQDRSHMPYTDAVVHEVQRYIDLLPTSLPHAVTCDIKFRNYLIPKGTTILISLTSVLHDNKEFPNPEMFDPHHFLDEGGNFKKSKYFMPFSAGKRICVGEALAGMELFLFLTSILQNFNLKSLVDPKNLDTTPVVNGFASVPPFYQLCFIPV
Method in brief: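 Enzyme-substrate mix preincubated with compound 10 min at room temperature; reaction started with NADPH regeneration solution, 1 h 37C. Luminescent luciferin product read after 20 min detection reagent.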

[2] = target: Cytochrome P450 1A2 (Homo sapiens) (UniProt P05177); test: Cytochrome P450 Family 1 Subfamily A Member 2 (CYP1A2) small molecule antagonists: luciferase reporter qHTS assay (AID 1671199)
Chain of Cytochrome P450 1A2 (Homo sapiens) (P05177 whole entry, looked up): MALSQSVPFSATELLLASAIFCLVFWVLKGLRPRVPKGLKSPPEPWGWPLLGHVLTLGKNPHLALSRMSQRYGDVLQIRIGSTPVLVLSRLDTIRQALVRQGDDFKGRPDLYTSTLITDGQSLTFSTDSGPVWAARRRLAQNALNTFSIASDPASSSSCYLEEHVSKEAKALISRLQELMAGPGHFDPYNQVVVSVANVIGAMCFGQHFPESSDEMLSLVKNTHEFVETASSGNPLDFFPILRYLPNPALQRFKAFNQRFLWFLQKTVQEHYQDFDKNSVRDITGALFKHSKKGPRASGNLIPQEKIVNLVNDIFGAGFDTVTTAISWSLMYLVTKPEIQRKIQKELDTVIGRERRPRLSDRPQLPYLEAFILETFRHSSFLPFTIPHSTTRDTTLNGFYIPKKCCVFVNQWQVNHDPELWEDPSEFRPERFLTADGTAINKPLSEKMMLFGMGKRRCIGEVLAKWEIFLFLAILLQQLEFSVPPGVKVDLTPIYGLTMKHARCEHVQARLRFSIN
Method in brief: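 Signal from luciferin formed by CYP1A2 from a proluciferin substrate is read as luminescence, expressed in relative luminescence units. Compounds sit with enzyme 10 min, NADPH-driven reaction runs 1 h, all at room temperature.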

[3] = target: Voltage-gated inwardly rectifying potassium channel KCNH2 (Homo sapiens) (UniProt Q12809); test: Human Ether-a-go-go-Related Gene (hERG) channel small molecule antagonists: fluorescence cell-based qHTS assay (AID 1671200)
Chain of Voltage-gated inwardly rectifying potassium channel KCNH2 (Homo sapiens) (Q12809 whole entry, looked up): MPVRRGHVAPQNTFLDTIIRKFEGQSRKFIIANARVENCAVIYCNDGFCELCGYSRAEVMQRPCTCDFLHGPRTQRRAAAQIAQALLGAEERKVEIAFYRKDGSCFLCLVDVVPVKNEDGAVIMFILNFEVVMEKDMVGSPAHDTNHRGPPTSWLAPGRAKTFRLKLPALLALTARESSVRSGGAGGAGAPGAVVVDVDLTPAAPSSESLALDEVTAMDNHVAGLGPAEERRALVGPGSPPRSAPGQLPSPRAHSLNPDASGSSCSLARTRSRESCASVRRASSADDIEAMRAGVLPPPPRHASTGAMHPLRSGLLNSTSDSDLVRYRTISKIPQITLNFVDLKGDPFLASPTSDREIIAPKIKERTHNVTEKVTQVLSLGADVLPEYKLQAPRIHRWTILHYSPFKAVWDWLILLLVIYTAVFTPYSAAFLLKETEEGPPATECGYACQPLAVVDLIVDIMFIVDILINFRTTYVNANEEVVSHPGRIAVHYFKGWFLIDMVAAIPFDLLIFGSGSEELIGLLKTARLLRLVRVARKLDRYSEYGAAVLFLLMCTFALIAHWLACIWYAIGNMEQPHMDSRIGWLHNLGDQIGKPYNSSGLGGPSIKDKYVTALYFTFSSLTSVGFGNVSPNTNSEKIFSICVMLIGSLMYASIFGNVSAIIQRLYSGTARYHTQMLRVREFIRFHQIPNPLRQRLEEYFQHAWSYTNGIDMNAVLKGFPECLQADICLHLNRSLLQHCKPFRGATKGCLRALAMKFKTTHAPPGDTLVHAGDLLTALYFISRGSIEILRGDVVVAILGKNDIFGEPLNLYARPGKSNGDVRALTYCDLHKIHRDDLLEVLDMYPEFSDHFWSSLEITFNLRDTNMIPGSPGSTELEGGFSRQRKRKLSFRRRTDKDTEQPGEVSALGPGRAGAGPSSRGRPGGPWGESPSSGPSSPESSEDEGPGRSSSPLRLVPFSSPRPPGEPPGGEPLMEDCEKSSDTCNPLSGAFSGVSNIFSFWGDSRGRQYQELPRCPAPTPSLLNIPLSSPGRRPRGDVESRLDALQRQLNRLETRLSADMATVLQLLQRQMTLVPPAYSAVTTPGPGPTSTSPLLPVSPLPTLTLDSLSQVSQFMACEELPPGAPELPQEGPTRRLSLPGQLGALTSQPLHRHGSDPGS
Method in brief: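 Channel function was assessed by thallium flux. Cells seeded the previous day and kept at 37 C took up FluxOR II dye over 1 h in the dark at room temperature, then sat another 10 min before stimulation.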

[4] = target: Cytochrome P450 3A4 (Homo sapiens) (UniProt P08684); test: Cytochrome P450 Family 3 Subfamily A Member 4 (CYP3A4) small molecule antagonists: luciferase reporter qHTS assay (AID 1671201)
Chain of Cytochrome P450 3A4 (Homo sapiens) (P08684 whole entry, looked up): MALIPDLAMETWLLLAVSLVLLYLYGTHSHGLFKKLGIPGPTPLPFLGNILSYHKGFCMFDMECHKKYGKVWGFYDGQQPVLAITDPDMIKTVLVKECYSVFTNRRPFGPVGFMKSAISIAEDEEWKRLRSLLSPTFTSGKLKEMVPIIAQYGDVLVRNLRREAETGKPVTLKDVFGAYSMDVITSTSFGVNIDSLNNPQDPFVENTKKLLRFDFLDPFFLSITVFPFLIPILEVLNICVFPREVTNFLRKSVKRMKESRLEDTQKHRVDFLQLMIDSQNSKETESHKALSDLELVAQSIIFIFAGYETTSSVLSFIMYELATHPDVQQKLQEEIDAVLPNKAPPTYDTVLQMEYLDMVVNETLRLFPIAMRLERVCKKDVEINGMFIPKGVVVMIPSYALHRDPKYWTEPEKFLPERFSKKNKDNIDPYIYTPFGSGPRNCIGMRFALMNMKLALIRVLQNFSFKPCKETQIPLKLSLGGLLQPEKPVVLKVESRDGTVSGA
Method in brief: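 Compounds in DMSO were pin-transferred onto CYP3A4 enzyme-substrate mix and held 10 min at room temperature. NADPH regenerating solution started the reaction for 1 h; luciferin detection reagent stopped it, and luminescence was read after 20 min.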
Further: nearly all actives have a fitted effect of over 50% in size.
Potency means the concentration at half of the fitted maximal effect.

Structure (SMILES)	Potency [1]	Potency [2]	Potency [3]	Potency [4]
Nc1ccc2c(c1)C(=O)c1ccccc1C2=O	19.6 µM (active) and 22.4 µM (active)	220 nM (active) and 252 nM (active)	inactive	1.24 µM (active) and 1.78 µM (active)
NCCOCCO	inactive	inactive	inactive	inactive
CCCCCC=O	inactive	inactive	inactive	inactive
O=C(O)c1ccc(O)cc1	inactive	inactive	inactive	inactive
CCCN1C=CN(C)C1	inactive	inactive	inactive	inactive
C=C[Si](OCCOC)(OCCOC)OCCOC	inactive	inactive	inactive	20.1 µM (active) and 31.7 µM (active)
COCCOCCOCCO	inactive	inactive	inactive	inactive
Brc1nc2ccccc2s1	inactive	31.6 µM (active) and 14.2 µM (active)	inactive	inactive
O=C(O)CCCC(=O)O	39.2 µM (active) and inactive	34.9 µM (active) and inactive	inactive	inactive
Cc1ccc(C(C)(C)C)c(O)c1	34.4 µM (active) and 71 µM (active)	71 µM (active)	inactive	inactive
CCCCCCCCCCC(CO)CCCCCCCC (stereo not drawn)	inactive	inactive	inactive	inactive
CC(=O)Oc1c(C)c(C)c2c(c1C)CC[C@@](C)(CCC[C@H](C)CCC[C@H](C)CCCC(C)C)O2	inactive	inactive	inactive	inactive
COc1cc([C@H]2Oc3cc([C@H]4Oc5cc(O)cc(O)c5C(=O)[C@@H]4O)ccc3O[C@@H]2CO)ccc1O	10 µM (active) and 8.71 µM (active)	35.5 µM (active) and inactive	inactive	–
CCCCCCCCCCCCO	inactive and 22.2 µM (active)	inactive and 27.9 µM (active)	inactive	inactive
ClC/C=C/CCl	inactive	inactive	inactive	inactive
CC[C@]12CCCN3CCc4c(n(c5ccccc45)[C@@](O)(C(=O)OC)C1)[C@@H]32	inactive	inactive	692 nM (active) and 1.69 µM (active)	–

Structure (SMILES)	Potency [1]	Potency [2]	Potency [3]	Potency [4]
c1ccc2c(c1)[nH]c1ccccc12	inactive	2.21 µM (active) and 2.24 µM (active)	inactive	inactive
Nc1cc(Cl)c(N)c(Cl)c1	15.8 µM (active) and 39.9 µM (active)	15.8 µM (active) and 35.6 µM (active)	inactive	3.14 µM (active) and 17.8 µM (active)
IC(I)I	35.5 µM (active) and 63.3 µM (active)	25.2 µM (active)	inactive	–
COc1ccc2nc(N)sc2c1	39.9 µM (active)	22.5 µM (active) and 31.7 µM (active)	inactive	–
CC1(C)NC(=O)N(c2ccc([N+](=O)[O-])c(C(F)(F)F)c2)C1=O	10 µM (active) and 7.76 µM (active)	11.2 µM (active) and 12.3 µM (active)	inactive	–
Cc1ccc(C(C)(C)C)cc1	inactive	inactive	inactive	inactive
CC1(C)OC(=O)NC1=O	inactive	inactive	inactive	–
CCC(=O)O[C@H]1[C@H](O[C@@H]2[C@@H](C)[C@H](O[C@H]3C[C@@](C)(OC)[C@@H](O)[C@H](C)O3)[C@@H](C)C(=O)O[C@H](CC)[C@@](C)(O)[C@H](O)[C@@H](C)C(=O)[C@H](C)C[C@@]2(C)O)O[C@H](C)C[C@@H]1N(C)C	37.4 µM (active) and inactive	inactive	inactive	265 nM (active) and 2.75 µM (active)
Oc1ccc(C(c2ccc(O)cc2)C(Cl)(Cl)Cl)cc1	22.4 µM (active) and 12.6 µM (active)	inactive	inactive	17.8 µM (active) and 20 µM (active)
CC(=O)OC(C)C	inactive	inactive	inactive	inactive
CN(C)C	inactive	inactive	inactive	inactive
Cc1ccc(C)c(O)c1	inactive	30.9 µM (active) and 41.1 µM (active)	inactive	inactive
CC1=CC(C)(C)Nc2ccccc21	12.3 µM (active)	inactive	inactive	2.75 µM (active)
C=CC(=O)OCCCC	inactive	inactive	inactive	inactive
c1ccc2c(c1)ccc1cc3c(ccc4ccccc43)cc12	inactive	24.9 µM (active)	inactive	inactive
